Screening results: PubChem, several laboratories
The list is not random: actives were taken first. Their share in the collection is about 10%.
HCT116 bCat-KO = beta-catenin-lacking colon tumor cell growth suppression; HCT116 beta-catenin knockout viability, CellTiter-Glo, 60 h; active compounds read low; AID 818; 140,000 compounds, 1.5% hits; viability, % at 10 µM;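 active = viability at or under a set limit, the compound median less 4 SD, cut at about 6% in these data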;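 also: 0% = Hyamine 1622 control at 20 µM and 100% = untreated cell control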
Insulin prom inh = TRM-6 insulin promoter activity inhibition; 130,000 compounds, 0.9% hits; inhibition, % at 2 µM; TRM-6 cells (human fetal islet line), insulin promoter-eGFP reporter, imaging; reporter expression induced with tamoxifen;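 active = inhibition above the mean plus 3 SD, with well images judged a real hit on visual review, cut at about 60% in these data, passing the limit was not always enough; inconclusive = inhibition over the cutoff but images rejected on review; inactive = inhibition not above the cutoff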
PTEN del growth = suppresses growth of cells with PTEN deletion | HCT116 PTEN-null viability, CellTiter-Glo, 60 h; active compounds read low | viability, % at 10 µM | 140,000 compounds, 1.2% hits | AID 827;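 active = viability at or below a set limit, 4 SD under the median of all tested compounds, cut at about 3.7% in these data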;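 also: PTEN knockout HCT116 line with beta catenin targeted HCT116 as companion control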
ROMK primary = modulators of human ROMK potassium channel. B-score at 10 µM. Tet-inducible ROMK, thallium flux fluorescence; actives lie on both sides. 130,000 compounds, 2% hits;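 active = signal ratio slope over the read window, or its plate-corrected B-score, at least 3 SD from the plate mean, either direction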;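 also: B-score of the F/F0 ratio slope over 7 to 12 s after thallium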
L major viab = reduces viability of Leishmania major promastigotes; inhibition, % at 10 µM; AID 1063; resazurin fluorescence viability; 200,000 compounds, 9% hits; in the data active = inhibition above about 50%;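 also: promastigotes grown with compound for 44 hours at 28 °C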
p97 inhibitor = human p97 ATPase inhibition. P55072. recombinant p97 ATPase, Kinase-Glo ATP luminescence, 3 h. inhibition, % at 8 µM. 220,000 compounds, 0.42% hits. AID 1481; in the data active = inhibition above about 15%;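 also: 0% = DMSO vehicle and 100% = wells lacking enzyme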
Target sequence (P55072 whole entry, looked up): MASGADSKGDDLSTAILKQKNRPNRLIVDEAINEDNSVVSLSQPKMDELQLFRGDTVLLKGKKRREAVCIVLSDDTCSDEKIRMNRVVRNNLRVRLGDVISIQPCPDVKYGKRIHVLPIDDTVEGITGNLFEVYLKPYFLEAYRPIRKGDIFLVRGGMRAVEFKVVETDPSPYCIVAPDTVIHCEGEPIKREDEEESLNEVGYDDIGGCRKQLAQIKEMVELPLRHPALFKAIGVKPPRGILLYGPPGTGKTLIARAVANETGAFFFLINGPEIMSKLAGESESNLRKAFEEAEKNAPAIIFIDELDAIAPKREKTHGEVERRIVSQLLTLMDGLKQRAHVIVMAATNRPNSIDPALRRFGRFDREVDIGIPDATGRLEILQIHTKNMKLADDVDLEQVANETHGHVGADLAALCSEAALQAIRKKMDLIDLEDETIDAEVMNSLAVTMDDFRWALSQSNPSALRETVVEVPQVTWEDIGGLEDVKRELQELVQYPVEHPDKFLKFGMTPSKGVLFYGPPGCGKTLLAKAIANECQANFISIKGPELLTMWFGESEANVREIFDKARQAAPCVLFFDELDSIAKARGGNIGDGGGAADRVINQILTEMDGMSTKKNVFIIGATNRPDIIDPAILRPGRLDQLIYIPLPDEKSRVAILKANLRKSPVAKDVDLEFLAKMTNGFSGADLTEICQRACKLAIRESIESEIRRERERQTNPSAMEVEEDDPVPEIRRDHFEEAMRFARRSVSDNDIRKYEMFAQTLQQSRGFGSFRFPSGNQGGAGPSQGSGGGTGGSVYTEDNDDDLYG
ROMK retest = human ROMK channel modulation, retest confirmation | ROMK thallium flux, fluorescence ratio; active compounds read low | AID 1917 | shares compounds with ROMK primary | 3,000 compounds, 54% hits | normalized thallium flux (F/F0 slope) at 10 µM;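 active = Flux at 10 µM at least 3 SD below or above vehicle control mean in one or both replicates; inconclusive = no clear call, values can overlap the other calls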
* hit, by the source's call.

Screening CC(=NCc1ccco1)c1c(O)n(C2CCCCC2)c(=O)[nH]c1=O returned HCT116 bCat-KO 95, Insulin prom inh 67, PTEN del growth 89, ROMK primary -2.8*, L major viab 29, p97 inhibitor -2 and ROMK retest 0.058*.
Screening CCOC(=O)C1(Cc2ccccc2)CCN(Cc2ccc(C)s2)CC1 returned L major viab 7 and p97 inhibitor 1.
For CCOC(=O)c1sc2nc3c(SCCC#N)cc(C(=O)c4cc(F)ccc4O)cn3c(=O)c2c1C the results were HCT116 bCat-KO 57, Insulin prom inh -6, PTEN del growth 58, ROMK primary -3.8*, L major viab 63*, p97 inhibitor 2 and ROMK retest 0.07.
Screening COc1ccc(C2=CC(=O)OC3(CCCCC3)O2)cc1 returned HCT116 bCat-KO 66, Insulin prom inh -20, PTEN del growth 69, ROMK primary -2.4*, L major viab -2, p97 inhibitor -5 and ROMK retest 0.062*.
Screening CC(=O)/C=C1/C(=O)Nc2ccccc21 returned Insulin prom inh 44, ROMK primary -3.8*, L major viab 94*, p97 inhibitor 1 and ROMK retest 0.034*.
For C(=N\Nc1nc2ccccc2[nH]1)/c1ccncc1 the results were Insulin prom inh -67, ROMK primary 0.042, L major viab 14 and p97 inhibitor -3.
`COc1ccc(NC(=O)/C(Cl)=C(/Cl)S(=O)(=O)Cc2ccc(C)cc2)cn1` gave HCT116 bCat-KO 3.1*, Insulin prom inh -223, PTEN del growth 2.0*, ROMK primary -3.8*, L major viab 22, p97 inhibitor 12 and ROMK retest inconclusive.
`CC(=O)CCC(=O)OCC(=O)Nc1ccc(SC(F)F)cc1` gave ROMK primary 0.027, L major viab 1 and p97 inhibitor -9.
`Cc1c(NS(=O)(=O)c2ccc(Br)s2)c(=O)n(-c2ccccc2)n1C` gave HCT116 bCat-KO 89, Insulin prom inh -5, PTEN del growth 87, L major viab -3 and p97 inhibitor 1.
CCCCCCCCNC(=S)NCCN1CCCCC1 was read as Insulin prom inh -58, ROMK primary -2.6*, L major viab 97*, p97 inhibitor -3 and ROMK retest 0.048*.
`COc1cccc(N2CCN(c3ncnc4c3[nH]c3ccccc34)CC2C)c1` (centres undefined) gave HCT116 bCat-KO 4.7*, Insulin prom inh -23, PTEN del growth 7, ROMK primary -2.8, L major viab 90*, p97 inhibitor 7 and ROMK retest 0.059*.
CCN(CC)C(=O)c1sc(N)c(C#N)c1C was read as HCT116 bCat-KO 99, Insulin prom inh 64, PTEN del growth 104, ROMK primary 0.94, L major viab -2 and p97 inhibitor 6.
O=C1C=CC(=O)C(C2=C3C(=O)N(CCc4ccccc4)CC(=O)N3CCC2)=C1 was read as HCT116 bCat-KO 72, Insulin prom inh -279, PTEN del growth 83, ROMK primary -3*, L major viab -6, p97 inhibitor 8 and ROMK retest 0.051*.
`Cc1ccc(NC(=S)N2CCN(c3ncccn3)CC2)c(C)c1` gave HCT116 bCat-KO 86, PTEN del growth 106, L major viab 1 and p97 inhibitor 4.
COCCCN(CC(=O)O)S(=O)(=O)c1cccc(Cl)c1 was read as ROMK primary 0.0019, L major viab -5 and p97 inhibitor 0.
`O=C(NCc1ccccn1)C1CC(c2ccccc2O)=NO1` (centres undefined) gave ROMK primary 2.6*, L major viab -3, p97 inhibitor 8 and ROMK retest 0.088.
Screening O=S(=O)(c1cccc(F)c1)N1CCCN(c2ccc(C(F)(F)F)cn2)CC1 returned p97 inhibitor 2.
CN1CCC(CO)(Cc2ccccc2)CC1 was read as L major viab 2 and p97 inhibitor -3.
`CCOC(=O)c1oc2ccc(S(=O)(=O)Nc3ccc4c(c3)n(C)c(=O)n4C)cc2c1C` gave HCT116 bCat-KO 51, Insulin prom inh -6, PTEN del growth 54, L major viab 44 and p97 inhibitor 4.
`COc1ccccc1N1CCN(CCNC(=O)Nc2cccc(C)c2C)CC1` gave HCT116 bCat-KO 55, Insulin prom inh -34, PTEN del growth 64, ROMK primary -2.8*, L major viab 22, p97 inhibitor -3 and ROMK retest 0.059*.
For Cn1c(CCc2nc3ccccc3[nH]2)nnc1SCC#N the results were Insulin prom inh -14, ROMK primary -0.23, L major viab 1 and p97 inhibitor -8.
For O=C(COC(=O)CN1C(=O)C(=O)c2ccccc21)OCN1C(=O)c2ccccc2C1=O the results were HCT116 bCat-KO 92, Insulin prom inh 16, PTEN del growth 99, L major viab 4 and p97 inhibitor 5.
For Nc1c(C=C2C=CC(=O)C=C2)c(=O)nc2snc(SCc3ccccc3)n12 the results were p97 inhibitor 13 and ROMK retest inconclusive.
For N#Cc1nc(-c2ccc(OCc3ccccc3)cc2)oc1NCc1cccnc1 the results were HCT116 bCat-KO 70, Insulin prom inh -43, PTEN del growth 67, ROMK primary -0.82, L major viab -5 and p97 inhibitor 7.
Cn1c(NNC(=O)C(c2ccccc2)c2ccccc2)cc(=O)n(C)c1=O was read as ROMK primary -0.17, L major viab -5 and p97 inhibitor -1.
For O=C(Oc1coc(CSc2ncccn2)cc1=O)c1ccccc1[N+](=O)[O-] the results were Insulin prom inh 58, ROMK primary 0.041, L major viab -8, p97 inhibitor 1 and ROMK retest 0.088.
For CCC(c1nnc(SCC(=O)NCCc2ccc(OC)c(OC)c2)n1Cc1ccccc1)N(C)C (centres undefined) the results were ROMK primary -0.38, L major viab -1 and p97 inhibitor -4.
Screening CC1=NN(c2ccccc2)C(=O)/C1=C\c1cc(C)n(-c2cccnc2)c1C returned p97 inhibitor -3.
CCOC(=O)c1cnc2ccc(OCC)cc2c1N1CCN(c2ccccc2OC)CC1 was read as HCT116 bCat-KO 72, Insulin prom inh -66, PTEN del growth 77, ROMK primary 2.3, L major viab 32 and p97 inhibitor -7.
For CCc1ccc(N(C(=O)Cc2cccs2)C(C(=O)NC2CCCCC2)c2cn(C)nc2C)cc1 (centres undefined) the results were HCT116 bCat-KO 79, Insulin prom inh -9, PTEN del growth 81, L major viab 15 and p97 inhibitor 2.
